The record followed here is PubChem BioAssay AID651784 (National Center for Advancing Translational Sciences (NCATS), 2012).

Structures are written as SMILES. Inconclusive results are not listed. Activity calls are given as the source filed them. Calls come from the whole dose curve; as a rule, active = well fitted inhibition curve with a large enough effect; inconclusive = small, poorly fitted or top-dose-only effect; inactive = no such curve, though single readings can be large or run the other way.
Potency is the fitted concentration of half-maximal effect.

This assay in a line: Acumen qHTS Assay for Inhibitors of the mTORC1 Signaling Pathway in MEF (Tsc2-/-, p53-/-) Cells: Hit Validation.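 For activity change, negative = inhibition: cells exposed to compound for 24 hours; plate controls were DMSO for no effect and 7.5 nM rapamycin control for full effect.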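 Note: phospho-rpS6 Ser235/236 immunofluorescence normalized to propidium iodide cell count; nearly all actives have a fitted effect of over 65% in size.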 The note with it: Acumen imaging; activity change, negative = inhibition: at 37.3 µM (top of the series). For orientation: Quantitative high-throughput screening tests each substance at several concentrations.
As to `Cc1nn(C(C)C(=O)NC2CCCCC2)c(=O)c2c1sc1ccccc12` (stereo unspecified), the activity change, negative = inhibition was -2.94%.

For the compound `Cc1ccc(C(=O)CC2(O)C(=O)N(Cc3ccccc3)c3ccc(Br)cc32)cc1` (stereo unspecified), the Potency is 11.7 µM (active).

On to `COc1ccc(-c2n[nH]c3c2C(c2ccc(O)cc2)N(c2ccc(Br)cc2)C3=O)cc1` (stereo unspecified), for which the activity change, negative = inhibition worked out at 2.17%.

In the case of `CCCCN(C)CCNC(=O)c1cc2c(=O)n(C)c3ccccc3c2n1C`, the activity change, negative = inhibition was -0.172%.

In the case of `O=C(Nc1ccccc1F)c1nc(S(=O)(=O)Cc2ccccc2F)ncc1Cl`, the Potency was 2.93 µM (active).

As to `CCCSc1oc(-c2ccco2)nc1S(=O)(=O)c1ccc(Br)cc1`, the activity change, negative = inhibition stood at 4.39%.

Consider `COc1ccc(CCN2C(=O)c3[nH]nc(-c4ccccc4O)c3C2c2cccc(OC)c2)cc1` (stereo unspecified), for which the Potency is 5.85 µM (active).

`COC(=O)c1ccc(Nc2nnc(-c3ccc(C)c(S(=O)(=O)N4CCN(C)CC4)c3)c3ccccc23)cc1`: the activity change, negative = inhibition was -21.5%.

Regarding `Cc1cc(-c2ccc(S(=O)(=O)Nc3cccc(C)c3C)s2)on1`, the Potency was 4.14 µM (active).

As to `COc1ccc2nc(NC(=O)c3nc(S(=O)(=O)Cc4ccccc4)ncc3Cl)sc2c1`, the Potency is 5.85 µM (active).

Turning to `O=C(Nc1ccccc1)N(Cc1cccc(Cl)c1)c1ccccn1`, the activity change, negative = inhibition stood at 14.8%.

For `CC(C)CS(=O)(=O)c1oc(-c2ccc(F)cc2)nc1S(=O)(=O)c1ccccc1`, the activity change, negative = inhibition was -152%.

As to `CN(Cc1ccccc1)C(=O)CSc1c2c(nc3ccc(Cl)cc13)CCCC2`, the activity change, negative = inhibition amounted to 9.63%.

In the case of `Cc1ccc(C(=O)/C=C/c2cn(CC(O)CN3CCCCCC3)c3ccccc23)cc1` (stereo unspecified), the Potency is 18.5 µM (active).

Consider `O=C(Nc1ccc(F)c(F)c1)c1ccc(F)c(S(=O)(=O)N2CCC3(CC2)OCCO3)c1`, for which the Potency was 10.4 µM (active).

As for `O=C(Nc1ccc2oc(-c3ccc4ccccc4c3)nc2c1)c1cc(Br)ccc1Cl`, the Potency is 9.27 µM (active).

In the case of `CCCCn1c(=N)n(CCOc2ccccc2OC)c2ccccc21`, the Potency is 4.65 µM (active).

On to `CCC(C)NC(=O)c1sc2nc(C)c(C(=O)Nc3ccc(C)cc3C)c(-c3ccc(Cl)cc3)c2c1N` (stereo unspecified), for which the activity change, negative = inhibition is -10.2%.

Regarding `Cc1ccc(NC(=O)COc2ccc(-c3nn(C)c(=O)c4ccccc34)cc2)c(C)c1`, the activity change, negative = inhibition is -44.6%.

Take `Cc1ccc(-c2nnc(Nc3ccc(O)cc3)c3ccccc23)cc1S(=O)(=O)N1CCCCC1`: the activity change, negative = inhibition is -11.6%.

In the case of `COc1ccccc1C1C=C(c2ccc(Cl)cc2)Nc2nc(-c3ccc(Cl)cc3)nn21` (stereo unspecified), the activity change, negative = inhibition was -9.46%.
